Screens as filed in PubChem.
Hits are enriched below; roughly 19% of the tested compounds scored in any of these assays.
TDP1 cell noCPT: qHTS for Inhibitors of human tyrosyl-DNA phosphodiesterase 1 (TDP1): qHTS in cells in absence of CPT; DT40 Tdp1-/- hTDP1 cells, no CPT, ATP luminescence, 48 h; Potency, µM (series often up to 46.2 µM), for inactives: at the top dose activity change, negative = growth inhibition, actives largely listed as inhibitors; 420,000 compounds, 15% hits; further: potency means the concentration at half of the fitted maximal effect; nearly all actives have a fitted effect of over 55% in size
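Seeded 400 DT40-hTDP1 cells/well (vehicle DMSO, no 20 nM CPT); pinned compounds; ≥48 hr at 37 °C; CellTiter-Glo luminescence as viability measure.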
TDP1 cell CPT: DT40-hTDP1 cell growth loss with CPT; 420,000 compounds, 12% hits; Potency, µM (top dose mostly 46.2 µM), inactives show at the top dose activity change, negative = growth inhibition, most hits filed as inhibitors; AID 686979; chicken DT40 Tdp1-/-;hTDP1 cells + 20 nM CPT, ATP luminescence, 48 h; further: potency means the concentration at half of the fitted maximal effect; nearly all actives have a fitted effect of over 55% in size
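Chicken DT40 Tdp1-/- cells stably complemented with human TDP1 were seeded at 400 cells/well in medium containing 20 nM camptothecin, exposed to pin-transferred compounds, and grown at 37 °C for at least 48 hr. Viability was read as ATP luminescence.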
HT1080 IDH1KD tx: toxicity to HT-1080 IDH1 knockdown cells (counter line); 360,000 compounds, 2% hits; Potency, µM (series often up to 46.1 µM), inactives show at the highest dose activity, negative = toxicity, most hits filed as cytotoxic; AID 686971; HT-1080 IDH1 knockdown viability, ATP luminescence, 48 h;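 further: potency means the concentration at half of the fitted maximal effect; 0% = DMSO wells and -100% = cell-free medium wells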
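Using the IDH1-knockdown HT-1080 line run in the same batch and compound series as the NT line, viability after 48 h at 37 °C was determined by CellTiter-Glo luminescence and expressed as % activity.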
ELG1 DNA repair: ELG1-dependent DNA repair inhibition | HEK293T ELG1-luciferase reporter, luminescence, 16 h; DNA damage induced by 5-fluorouridine | AID 504467 | Potency, µM (series often up to 46.1 µM), without a hit: at the highest dose activity change, negative = inhibition, usual class: inhibitors | 330,000 compounds, 2.3% hits; further: potency means the concentration at half of the fitted maximal effect; nearly all actives have a fitted effect of over 55% in size
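Cells (2,000 per well) received 5-fluorouridine plus test compound or DMSO and were incubated 16 hr at 37 °C, 5% CO2. Luciferase activity was read by luminescence 30 min after ONE-Glo addition; signal suppression marked inhibition of damage-induced ELG1 function.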
HT1080-NT tox: kills 2HG-producing HT-1080-NT fibrosarcoma cells | HT-1080-NT fibrosarcoma viability, CellTiter-Glo ATP luminescence, 48 h | Potency, µM (series often up to 46.1 µM), for inactives: at the top dose activity, negative = less viability, most hits filed as cytotoxic | 360,000 compounds, 1.6% hits;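 further: NT is the 2HG producing partner of a matched IDH1 knockdown line; potency means the concentration at half of the fitted maximal effect; 0% = DMSO-treated cells and -100% = media-only wells without cells; nearly all actives have a fitted effect of over 55% in size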
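HT-1080-NT; 750 cells/well; 5% FBS RPMI; 48 h compound, 37 degrees C; CellTiter-Glo luminescence; curve fitting and curve-class assignment.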
IL1B secr inh: inhibitors of inflammasome signaling (IL-1 beta secretion); 360,000 compounds, 4.7% hits; activity change, % at 57.5 µM; THP-1 LPS/ATP IL-1B secretion, AlphaLISA, 16 h; hits give low values; AID 743279; in the data active means activity change below about -50%; inconclusive means mostly about -30% to -49%
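Secreted IL-1B measured by AlphaLISA bead assay after 16 h compound exposure of THP-1 cells; compounds (final up to 57.5 uM) added 1 h before LPS (250 ng/mL) and ATP (1.25 mM) stimulation; lower signal means less secretion.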
* = called active by the depositor; ? = inconclusive; / = not tested or not shown; ! = not confirmed by another sample; [ ] = dose if it differs, or a comment. Unless noted, the call rests on the fitted dose curve; in most records, active means well fitted curve in the direction sought with a large enough effect; inconclusive means small, poorly fitted or top-dose-only effect, or another doubt; inactive means no such curve, though single readings can be large; an effect the other way counts as inactive or inconclusive. Unless noted, on the % scale 0 is the no-effect control and ±100 the full control effect.

SMILES	TDP1 cell noCPT	TDP1 cell CPT	HT1080 IDH1KD tx	ELG1 DNA repair	HT1080-NT tox	IL1B secr inh
CCOc1cccc(NC(=O)c2sc3nc(-c4ccc(F)cc4)ccc3c2N)c1	?	-23.5%	/	/	/	/
O=[N+]([O-])c1cccnc1N1CCC(c2cc(-c3ccc(Cl)cc3)n[nH]2)CC1	20.6µM*	20.6µM*	-18.0%	?	-0.6%	-84.7*
COc1cc(C(=O)O[C@H]2C/C(C)=C/CC[C@@]3(C)O[C@@H]3[C@H](O)[C@@H]2C(C)C)cc(OC)c1OC	23.1µM*	16.4µM*	-0.5%	?	-15.0%	0.0
COc1ccc(Br)cc1C(=O)Nc1ccccc1N1CCN(C(=O)c2ccccc2)CC1	16.4µM*	?	-21.5%	?	-8.5%	-63.0*
Cc1cc(C)c2nc(-c3ccncc3)cc(C(=O)N3CCN(Cc4ccccc4Cl)CC3)c2c1	?	?	?	?	?	-74.8*
COc1ccc(C)c2sc(N(Cc3cccnc3)C(C)=O)nc12	-44.8%	?	/	/	/	/
Cc1ccc(N(C(=O)c2ccccn2)C2(C(=O)NC3CCCC3)CCCCC2)cc1	1.64µM*	0.517µM*	12.7%	-9.4%	3.1%	-7.6
CCOC(=O)c1cccc(NC(=O)c2cn(-c3cccc(OC)c3)c(=O)c3ccccc23)c1	-15.2%	-3.8%	/	/	/	/
CCOc1ccccc1CNC(=O)CC(C)n1ccc(C)n1 (centres undefined)	-9.6%	-0.1%	/	/	/	/
O=C(Nc1ccc(S(=O)(=O)N2CCCCC2)cc1)c1ccccc1Cl	25.9µM*	?	-10.3%	-24.9%	-27.1%	?
Cc1cc(/C=C2/NC(=O)N(c3ccccc3)C2=O)c(C)n1-c1cccnc1	?	25.9µM*	-9.3%	?	-2.1%	-82.5*
CCOc1ccc2[nH]c3c(NCCC(C)C)ncnc3c2c1	18.4µM*	25.9µM*	?	?	?	-68.2*
O=C(COc1ccc(Cl)cc1)NCc1cn2cc(Cl)ccc2n1	-25.0%	-1.1%	-16.5%	0.4%	-11.2%	-7.7
CCOC(=O)c1ccc(N2C(=O)c3n[nH]c(-c4ccco4)c3C2c2ccc(OC)cc2OC)cc1 (centres undefined)	18.4µM*	23.1µM*	/	/	/	/
CCCN(Cc1cccs1)C(=O)Nc1cc(Cl)ccc1C	23.1µM*	?	/	/	/	/
NS(=O)(=O)c1ccc(CNC(=S)Nc2ccc(Cl)c(Cl)c2)cc1	?	-16.6%	-29.2%	-18.2%	?	28.6
FC(F)(F)c1cccc(N2CCN(c3nc4ccccc4n4cnnc34)CC2)c1	23.1µM*	?	/	/	/	/
CCOc1cccc2cc(-c3nc4sc5c(c4c(=O)[nH]3)CCC(C(C)(C)C)C5)c(=O)oc12 (centres undefined)	-3.3%	-6.0%	/	/	/	/
COCCn1c(=O)cnc2cnc(OC)nc21	-0.1%	-10.2%	/	/	/	/
CCOc1ccccc1NC(=O)c1c(NC(=O)c2cccc(C)c2)sc2c1CCC2	-25.6%	?	/	/	/	/
O=C1CC(Cc2ccc(Br)cc2)C(=O)N1c1ccccc1 (centres undefined)	-17.2%	?	-3.2%	3.4%	-4.0%	0.0
CCOc1cc(C(=O)Nc2ccc3c4c(cccc24)C(=O)N3CC)cc(OCC)c1OCC	23.1µM*	?	-25.4%	20.6µM*	-28.8%	-18.9
Cc1cccc(C)c1NC(=O)C(c1ccccc1)N1CCC(c2ccccc2)CC1 (centres undefined)	14.6µM*	?	7.9%	/	-4.7%	-0.5
C=CCOc1ccccc1CNCCc1ccc(S(N)(=O)=O)cc1	-19.0%	-19.3%	-5.6%	13.3%	2.8%	-12.2
Cc1ccc(/C=C2\SC(=S)N(CCC(=O)NNC(=O)c3cccnc3)C2=O)cc1	9.2µM*	16.4µM*	1.4%	-29.5%	2.3%	-5.2
SMILES	TDP1 cell noCPT	TDP1 cell CPT	HT1080 IDH1KD tx	ELG1 DNA repair	HT1080-NT tox	IL1B secr inh
O=C1CC(c2ccccc2)CC(=O)N1c1ccc(C(F)(F)F)cc1	-12.4%	-7.5%	-2.0%	18.3%	-1.2%	18.4
COc1ccc(/C([O-])=C(/C(=S)Nc2ccc(C)c(C)c2)n2c[n+](C)c3ccccc32)cc1OC	?	29.1µM*	-1.4%	2.0%	-4.1%	5.1
CC(=O)Nc1ccccc1N(CC(O)Cn1c2ccccc2c2ccccc21)S(=O)(=O)c1ccc(C)cc1 (centres undefined)	18.4µM*	?	14.6µM*	?	?	?
CCOc1ccc(NC(=O)CN(C)C(=O)c2c(-c3c(F)cccc3Cl)noc2C)cc1OCC	-20.7%	?	-3.6%	?	-3.6%	-7.6
O=[N+]([O-])c1ccc(N2CCN(c3ccccn3)CC2)c(Cl)c1	?	5.5%	-13.1%	?	-19.6%	-58.7*
O=C(c1nnsc1S(=O)(=O)c1ccc(Cl)cc1)N1CCOCC1	2.91µM*	2.31µM*	?	-20.8%	14.6µM*	-106.4*
CCn1c(=O)c([N+](=O)[O-])c(NCCc2ccc(OC)c(OC)c2)c2ccccc21	?	?	-2.0%	?	1.9%	-6.7
COc1ccc(OC)c2sc(N(Cc3cccnc3)C(C)=O)nc12	1.0%	-3.5%	/	/	/	/
CCc1nc2c(OCc3ccccc3)cccn2c1N(Cc1ccccc1)C(C)=O	?	18.4µM*	-13.8%	/	-7.0%	-14.0
Cc1cc(C)c(/C=N/NC(=O)c2nnn(-c3nonc3N)c2CN2CCC(C)CC2)c(C)c1	20.6µM*	?	?	?	?	-13.8
C1=C(c2ccccc2)CCN(c2nc3ccccc3n3cnnc23)C1	16.4µM*	?	-0.9%	-24.2%	-8.1%	-8.2
COc1ccc(-n2nc(C(=O)Nc3ccc(C)cn3)c3c4ccccc4n(C)c3c2=O)cc1Cl	-4.3%	-0.8%	/	/	/	/
Cc1c(N=Cc2ccc(-c3ccc(Cl)cc3)o2)c(=O)n(-c2ccccc2)n1C	-16.7%	-4.6%	8.2%	-0.2%	13.6%	12.9
COc1ccccc1NC(=O)N(C)C[C@H]1OCc2cnnn2CCCC(=O)N([C@@H](C)CO)C[C@H]1C	1.7%	-7.4%	10.9%	/	6.5%	19.5
CCCCN(CCCC)S(=O)(=O)c1ccc(OC)c2ncccc12	?	?	-4.9%	-11.1%	-22.2%	-9.7
Cc1ccccc1OC1(C)CCN(Cc2ccc3ccccc3c2)C1 (centres undefined)	16.4µM*	?	-4.3%	/	-8.5%	31.3
NCCCC(O)(P(=O)(O)O)P(=O)(O)O	-12.4%	-23.7%	/	/	/	/
